# Source: PubChem
# Rows were chosen to be rich in hits. Some 9.2% of all compounds tested hit in one or more screens of this group.
# ALDH1A1 inh: qHTS Assay for Inhibitors of Aldehyde Dehydrogenase 1 (ALDH1A1); Potency, µM (series often up to 75.3 µM), most hits filed as inhibitors; Aldehyde dehydrogenase 1A1 (Homo sapiens), P00352; hit rate 7.3% among 220,000; Purified ALDH1A1, NADH fluorescence, propionaldehyde substrate
# Target sequence (P00352 whole entry, looked up): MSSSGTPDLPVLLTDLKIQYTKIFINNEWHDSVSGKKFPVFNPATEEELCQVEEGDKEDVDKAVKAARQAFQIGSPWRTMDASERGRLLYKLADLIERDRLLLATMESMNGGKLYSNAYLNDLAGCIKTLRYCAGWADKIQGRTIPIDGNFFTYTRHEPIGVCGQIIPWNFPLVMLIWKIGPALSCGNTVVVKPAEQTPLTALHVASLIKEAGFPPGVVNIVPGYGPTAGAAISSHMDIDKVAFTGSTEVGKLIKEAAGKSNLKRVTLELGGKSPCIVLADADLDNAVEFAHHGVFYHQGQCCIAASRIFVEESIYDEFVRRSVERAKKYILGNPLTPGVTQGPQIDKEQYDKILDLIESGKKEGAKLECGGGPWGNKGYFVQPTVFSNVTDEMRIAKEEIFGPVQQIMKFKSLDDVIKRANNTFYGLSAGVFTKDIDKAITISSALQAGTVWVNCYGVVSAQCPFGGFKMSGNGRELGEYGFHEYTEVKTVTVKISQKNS
# HPGD block: qHTS Assay for Inhibitors of HPGD (15-Hydroxyprostaglandin Dehydrogenase); purified HPGD, NADH fluorescence kinetic, PGE2 substrate; hit rate 4.3% among 150,000; Potency, µM, actives largely listed as inhibitors; 15-hydroxyprostaglandin dehydrogenase [NAD(+)] (Homo sapiens), P15428
# Target sequence (P15428 whole entry, looked up): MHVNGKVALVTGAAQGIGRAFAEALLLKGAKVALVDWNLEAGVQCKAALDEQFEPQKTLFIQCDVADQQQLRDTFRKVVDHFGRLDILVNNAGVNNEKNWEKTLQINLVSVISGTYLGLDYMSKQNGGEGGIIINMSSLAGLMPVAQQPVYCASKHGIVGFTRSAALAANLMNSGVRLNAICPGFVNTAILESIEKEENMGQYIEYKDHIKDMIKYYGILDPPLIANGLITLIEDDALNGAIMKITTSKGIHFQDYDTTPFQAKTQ
#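 20 nM HPGD preincubated 15 min at room temperature with compound in 50 mM Tris-HCl pH 8, 0.01% Tween 20. Started with 1 mM NAD+ and 30 uM prostaglandin E2; NADH fluorescence (360/450 nm) read 5 times over 30-s intervals, last minus first.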
# HttQ103 aggreg: qHTS Multiplex Assay to Identify Dual Action Probes in a Cell Model of Huntington: Aggregate Formation (GFP); PC12 HttQ103-GFP aggregates, Acumen cytometry, 40 h; hit rate 1.1% among 220,000; AID 1688, 2009; Potency, µM (doses to about 46.1 µM), hits mostly inhibitors; active = well fitted curve in the direction sought with a large enough effect; inconclusive = small, poorly fitted or top-dose-only effect, or another doubt; inactive = no such curve, though single readings can be large; an effect the other way counts as inactive or inconclusive; also: nearly all actives have a fitted effect of over 60% in size
#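 Compounds (qHTS titration) were added to PC12 cells expressing an ecdysone-driven HTT exon 1 Q103–GFP fusion after induction with 100 nM tebufenozide. Aggregate formation was measured as GFP objects in cell lysates.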
# HTT ATP protect: qHTS Multiplex Assay to Identify Dual Action Probes in a Cell Model of Huntington: Cytoprotection (ATP); PC12 HTT-Q103 induced, cytoprotection, ATP luminescence, 40 h; Potency, µM (titrated, usually from 56.4 µM), actives largely listed as activators; hit rate 0.14% among 230,000; AID 1471, 2008; active = well fitted curve in the direction sought with a large enough effect; inconclusive = small, poorly fitted or top-dose-only effect, or another doubt; inactive = no such curve, though single readings can be large; an effect the other way counts as inactive or inconclusive; also: nearly all actives have a fitted effect of over 45% in size
#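 PC12 cells stably carrying ecdysone-inducible Htt exon 1 (Q103)–GFP were induced with 100 nM tebufenozide (final) alongside library compounds in a dose series. Cytoprotection was scored as retained ATP by ATPlite luminescence.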
# LMNA splice mod: qHTS Assay for Modulators of Lamin A Splicing; HeLa LMNA splicing GFP/RFP minigene ratio, 48 h; Potency, µM (highest dose often 46.1 µM), usual class: inhibitors; hit rate 0.01% among 200,000; active = well fitted inhibition curve with a large enough effect in the signal ratio, with a control signal flat, not every such curve was filed as active; inconclusive = small, poorly fitted or top-dose-only effect, or effect the other way, or a change in a side signal; the % refers to the signal ratio
#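 S3 HeLa cells stably expressing lamin A-EGFP splicing minigene plus DsRed2, 600 cells/well, 48 h compound exposure at 37C. Laser-scanning cytometry; analysed as GFP (500-530 nm)/RFP (575-640 nm) total intensity ratio; 0.5% DMSO vehicle.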
# KDM4E inh: qHTS Assay for Inhibitors of Human Jumonji Domain Containing 2E (JMJD2E); Lysine-specific demethylase 4E (Homo sapiens), B2RXH2; JMJD2E catalytic domain, FDH-coupled NADH fluorescence (FDH is formaldehyde dehydrogenase); Potency, µM (doses to about 57.1 µM), actives largely listed as inhibitors; hit rate 1.6% among 230,000; AID 2147, 2009; also: nearly all actives have a fitted effect of over 50% in size
# Hits are given with their value; i = inactive; ? = inconclusive; nt = no result shown; [ ] = dose if it differs, or a comment. Unless noted, calls follow the shape of the dose curve; as a rule, active = well fitted inhibition curve with a large enough effect (not every such curve was filed as active); inconclusive = small, poorly fitted or top-dose-only effect, or another doubt; inactive = no such curve, though single readings can be large or run the other way.
SMILES,ALDH1A1 inh,HPGD block,HttQ103 aggreg,HTT ATP protect,LMNA splice mod,KDM4E inh
O=C(CNC(=O)c1ccco1)OCc1c(F)cccc1Cl,i,i,i,i[10 µM],i,i
Cc1occc1C(=O)N1CCN(c2ccc(Cl)c(Cl)c2)CC1,?,i,11.2µM,i[10 µM],?,i
COc1cccc(-n2cc(C(=O)NCCc3cccc(C)c3)c3ccccc3c2=O)c1,nt,nt,nt,nt,i,nt
Cc1cccc2cc(C(c3nnnn3CC3CCCO3)N3CCCC4(CCCCC4)C3)c(=O)[nH]c12 (stereo not drawn),?,i,i,i,i,i
Cc1ccc(N=Nc2c(=O)[nH]n3c(=O)cc(C)[nH]c23)cc1,?,20µM,i,i[10 µM],i,i
COc1ccc(C(c2c(C)[nH]n(C(N)=S)c2=O)C(C#N)C#N)cc1 (stereo not drawn),13µM,32µM,i,i[1.9 µM],i,i
O=S(=O)(Nc1nccs1)c1ccc(NS(=O)(=O)c2cccs2)cc1,17.8µM,i,i,i,i,i
CC(=O)c1cccc(NC(=O)C2CCCCC2)c1,8.9µM,i,i,i,i,i
Cc1ccc(C(C)C)c(Oc2nnnn2-c2ccccc2)c1,17.8µM,i,i,i,i,i
Cc1c(Cc2ccccc2)sc(N)c1C(N)=O,16µM,28µM,i,i,i,i
Oc1cccc(O)c1O,1.5µM,10µM,i,i,?,nt
COc1ccc(-n2c(CN3CCN(c4ccccn4)CC3)nc3ccc([N+](=O)[O-])cc3c2=O)c(OC)c1,?,nt,i,i,i,?
CCCc1[nH]n(-c2nc3ccccc3s2)c(=O)c1C=NCC1CCCO1 (stereo not drawn),25.1µM,i,i,i[10 µM],i,i
Cc1c(C(=O)OCC2CCCO2)[nH]c2c1C(=O)CC(c1ccc(N(C)C)cc1)C2 (stereo not drawn),11.2µM,i,i,i[10 µM],?,i
Cc1ccc(-n2cc(CN3CCN(Cc4nccn4C)CC3)c(-c3ccc(F)cc3)n2)cc1,25µM,nt,i[9.22 µM],i[10 µM],nt,i
CCOC(=O)c1sc(N)c(C(=O)Nc2ccccc2OC)c1C,4.47µM,nt,?,i,i[9.22 µM],i
CC(=O)Nc1ccc(S(=O)(=O)N[C@H](C(=O)O)C(C)C)cc1,10µM,i,i,i[10 µM],i,i
O=C(c1cc(C(F)(F)F)cc(C(F)(F)F)c1)N1CCC2(CC1)CN(c1ncccn1)C2,i,i,nt,i,nt,nt
CCOc1ccccc1Nc1ncnc2c1c(-c1ccccc1)cn2-c1ccc(OC)cc1,nt,nt,nt,nt,i,nt
O=C(Nc1ccccc1OCc1cc(=O)n2ccccc2n1)c1cccc(Br)c1,nt,nt,nt,nt,i,nt
CCOc1cc(CNc2ccccc2)cc(Br)c1OCC(=O)NC(C)(C)C,?,i,35µM,i,i,i
CCNC(=O)CSc1nnc(-c2cc(-c3ccc(Cl)cc3)nc3ccccc23)o1,i,i,i,i[10 µM],i,i
COc1ccccc1-c1ccc(=O)n(CC(=O)Nc2ccc(C(=O)N3CCCC3)cc2)n1,?,14µM,i,i,i,i
Cc1ccc(S(=O)(=O)C2(C(=O)NCc3ccc4c(c3)OCO4)CC2)cc1,i,i,?,i,i,i
CCOc1cc2c3c(c1)C(C)=CC(C)(C)N3C(=O)C2=O,?,nt,nt,nt,i,i
SMILES,ALDH1A1 inh,HPGD block,HttQ103 aggreg,HTT ATP protect,LMNA splice mod,KDM4E inh
Cc1ccccc1-c1nnc(SCc2ccccc2)o1,i,22µM,i,i,i,i
Cc1ccc(C)c(OCCOCCN2CC(C)OC(C)C2)c1C (stereo not drawn),16µM,i,i,i,i,?
C=NC(C(=O)NC1C(=O)N2C1SC(C)(C)C2C(=O)O)c1ccccc1 (stereo not drawn),?,?,i,i,nt,?
COc1ccc(CNC(=O)CN(c2ccccc2)S(=O)(=O)c2ccccc2[N+](=O)[O-])cc1,?,nt,i[9.22 µM],i[10 µM],?,i
O=C(CCN1CCCCC1)N1CCc2c([nH]c3ccccc23)[C@H]1c1cccnc1,i[13.5 µM],i,nt,i[10 µM],nt,nt
COc1ccc(N2CSC3=C(C#N)C(c4cccs4)CC(=O)N3C2)cc1 (stereo not drawn),2µM,7.08µM,i,i,i,i
Cc1ccc(S(=O)(=O)n2nc(-c3ccc(Cl)cc3)nc2NCc2ccco2)cc1,3.5µM,i,i,i,i,i
CCCCc1cc(=O)oc2cc(C)cc(O)c12,8.9µM,i,?,i,i,i
COc1ccc(Cc2nn3c(-c4cc(OC)c(OC)c(OC)c4)nnc3s2)cc1,11µM,22µM,i,i[10 µM],?,i
N=C1S/C(=C\c2cn[nH]c2-c2ccc(F)cc2)C(=O)N1c1ccccc1F,i,13µM,?,i[10 µM],i,i
COc1ccc2c(Cl)c(C(=O)N/N=C/c3ccc4c(c3)OCO4)sc2c1,?,?,i,i,i,?
CC1CCN(C(=S)Nc2ccc3nc4n(c(=O)c3c2)CCCCC4)CC1,?,13µM,i,i[10 µM],?,?
COc1ccc(C(CC(=O)Nc2ccccc2OC)n2cccc2)cc1 (stereo not drawn),i,25µM,?,i[10 µM],?,i
O=C(NCCc1ccc(Cl)cc1)c1nc(-c2cccc(F)c2)n2c1CCCCC2,nt,nt,nt,nt,i,nt
CC1CCC/C(=C\Nc2ccc3c(c2)OCO3)C1=O (stereo not drawn),13µM,?,i,i,i,?
C=C(C)[C@H]1CC[C@]2(CO)CC[C@]3(C)[C@@H](CC[C@H]4[C@@]5(C)CC[C@@H](O)C(C)(C)[C@@H]5CC[C@@]43C)[C@H]12,i,i,nt,i,?,i
CN(C)CCCNS(=O)(=O)c1ccc(Oc2ncc(C(F)(F)F)cc2Cl)cc1,i,i,22µM,i[10 µM],i,i
N#Cc1cc([N+](=O)[O-])cnc1Nc1ccccc1,i,i,i,i[0.074 µM],i,i
O=[N+]([O-])c1ccc(N/N=C/c2ccc[nH]2)cc1,i,14.1µM,i,nt,?,i
Cc1nc2ccc(C(=O)c3ccccc3)cc2[nH]1,?,18µM,i,i,i,i
CCOC(=O)/C=C/C(=O)OCC(=O)Nc1ccc(Cl)cn1,?,i,i,i,i,i
Cc1nc2ccccc2c(=O)n1/N=C/c1ccccn1,i,i,i[9.22 µM],i,i,i
Nc1c(S(=O)(=O)c2ccccc2)cnc2c(-c3ccc(F)cc3)cnn12,?,?,i,i,?,i
CCn1c2c(c(=N)c3c1CCC3)CCC2,i,i,i,i[10 µM],?,i
CCOC(=O)c1cc(-c2csc(-c3cccc(Cl)c3)n2)on1,i,nt,i[9.22 µM],i[10 µM],nt,i
Cc1ccc[n+](CC(=O)Nc2c(Cl)cc(Cl)cc2Cl)c1,i,nt,?,i[10 µM],i,i
